aSyn rescue: rescues yeast growth from alpha-synuclein toxicity; Yeast expressing alpha-synuclein, growth rescue, BacTiter-Glo, 24 h; AID 652106; 370,000 tested, 0.14% active; Potency, µM (top dose mostly 46.1 µM), for inactives: top-dose growth rescue (activation), hits mostly activators; further: potency means the concentration at half of the fitted maximal effect; % of control where 0% means no effect; nearly all actives have a fitted effect of over 65% in size
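Readout is rescue of growth in alpha-synuclein-expressing yeast, so inhibitors of toxicity appear as activators. Growth after 24 hr at 30 deg C in galactose medium is quantified by luminescence.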
TDP-43 yeast inh: inhibitors of TDP-43 toxicity in yeast | TDP-43 expressing yeast growth rescue, BacTiter-Glo, 24 h | Potency, µM (titrated, usually from 46.1 µM), inactives show top-dose growth rescue (activation), most hits filed as activators | 410,000 tested, 1.8% active | AID 652104; further: potency means the concentration at half of the fitted maximal effect; % of control where 0% means no effect; nearly all actives have a fitted effect of over 50% in size
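In this qHTS, compounds that restore growth of yeast expressing TDP-43 appear as activators. Cells (OD600=0.02, galactose medium, raffinose-pregrown) are incubated with compound 24 hr at 30 deg C and growth is quantified by BacTiter-Glo.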
Abeta yeast res: A-beta toxicity reversal in yeast; Potency, µM (titrated, usually from 46.1 µM), most hits filed as activators; yeast expressing A-beta42, growth rescue, OD600, 48 h; response scale: 0% DMSO, 100% iron-clioquinol control; 410,000 tested, 0.063% active; further: potency means the concentration at half of the fitted maximal effect; nearly all actives have a fitted effect of over 55% in size
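Yeast growth medium received pinned compounds, then yeast cells expressing toxic A-beta were added; plates incubated at 30 C for 48 hr. Growth read as absorbance at 600 nm, normalized to DMSO and equimolar FeCl3 plus clioquinol controls.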
FUS yeast rescue: FUS proteinopathy suppression in yeast; S. cerevisiae FUS-expressing, growth rescue, OD600, 24 h; Potency, µM (top dose mostly 76.6 µM), actives largely listed as activators; 390,000 tested, 0.24% active; AID 1347120;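 further: potency means the concentration at half of the fitted maximal effect; plate controls were DMSO vehicle for no effect and reference control for full effect; nearly all actives have a fitted effect of over 55% in size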
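Compound concentration series was pinned onto galactose-induced FUS-expressing yeast seeded at OD 0.005. Plates sat 24hr at 30C; absorbance at 600 nm gave growth. DMSO served as background control.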
pAkt inh: Akt phosphorylation inhibition; 360,000 tested, 0.32% active; activity change, % for hits at 50 µM; Neuro2A IGF-stimulated pAkt S473 HTRF, 20 min; active compounds read low; AID 651550; in the data active means activity change below about -80%; inconclusive means mostly about -51% to -80%; further: on the % scale 0 is the no-effect control and ±100 the full control effect
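Neuro2A cells (4,500/well, DMEM with 0.5% FBS) were treated with compound at a single 50 µM final concentration, stimulated with 6 nM IGF for 20 min at 37 °C, and lysed. Phospho-Akt Ser473 was read by HTRF as 665/615 ratio ×10^4.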
The depositor's hits bear a star; i = inactive; u = inconclusive; x = no result given; [ ] = remark or other dose. Sampled rows, rich in hits. Any-hit rate of the full collection: about 2.3%. Unless noted, the call rests on the fitted dose curve; in most records, active means well fitted curve in the direction sought with a large enough effect; inconclusive means small, poorly fitted or top-dose-only effect, or another doubt; inactive means no such curve, though single readings can be large; an effect the other way counts as inactive or inconclusive.

SMILES | aSyn rescue | TDP-43 yeast inh | Abeta yeast res | FUS yeast rescue | pAkt inh
C=CCN1c2ccc(Br)cc2C(=O)CS1(=O)=O | 4% | 20µM* | i | i | i
COc1ccccc1-c1cc(NC(C)=O)c2ncc(-c3cccc(C(F)(F)F)c3)n2c1 | 8% | u | i | i | i
CCCN1CNc2c(c(=O)[nH]c(=O)n2CCc2ccc(OC)c(OC)c2)C1 | -3% | x | x | x | x
CCOC(=O)c1c(C)n(-c2ccccc2)c2ccc(OC(=O)c3cccc(Cl)c3)cc12 | x | 1% | i | i | x
CCOc1ccc(NC(=O)CC2C(=O)N(c3ccc(F)cc3)C(=O)N2CCc2sccc2C)cc1 (configuration not stated) | x | 19% | i | i | x
COc1ccc(C(O)c2nc(-c3ccccc3)cs2)cc1 (configuration not stated) | 20% | 35µM* | u | i | i
CC1=CC2=NC(=O)/C(=C\c3cccn3CCOc3cc(C)ccc3C)C(=N)N2O1 | 5% | 16µM* | i | i | i
Cc1c(C(=O)NCc2ccccc2Cl)sc2nc3n(c(=O)c12)CCC3 | x | 18µM* | i | i | x
CCCCNc1nc2c(-c3cccc(C)c3)nnn2c2ccccc12 | x | 23% | i | i | x
Cc1cc(OCc2nc(-c3cccnc3)no2)c(C)cc1Br | 1% | 1% | i | i | i
Nc1nonc1-n1nnc(C(=O)N/N=C/c2cc(Br)ccc2O)c1CNc1ccccc1 | -4% | 1% | i | i | i
COc1ccc(OC)c(CNC(=O)CCCn2nc(C)c3c(C)n(-c4ccc(C)cc4)nc3c2=O)c1 | x | 8% | i | i | x
O=C(NCCSc1c[nH]c2ccccc12)c1ccccc1Cl | x | 35µM* | i | i | x
Cc1ccc(NC(=O)CN2C(=O)C(c3ccc(C)cc3)=NC23CCCCCC3)cc1 | x | 15% | i | i | x
CC1CCN(c2nc(Cl)nc(Nc3ccc([N+](=O)[O-])cc3)n2)CC1 | 8% | 20µM* | i | x | i
Cc1ccc(CN2CCCn3nc(C(=O)NCCC(C)C)cc3C2=O)cc1 | x | 1% | i | i | x
c1ccc2sc(-c3ccc4c(c3)OCO4)nc2c1 | -13% | -4% | i | i | -112%*
COc1ccc(C)cc1NC(=O)CSCc1ccccc1C | 11% | 13µM* | i | i | i
CCSc1nnc(NC(=O)CSc2nccn2-c2cccc(C)c2C)s1 | 4% | 16µM* | i | i | i
CCCc1cc(=O)oc2c3c(ccc12)OCN(Cc1ccc(OC)cc1)C3 | 2% | 9% | i | i | x
COc1ccc(-c2cc(C(F)(F)F)nc(NCc3ccccc3)n2)cc1 | x | 20% | i | i | x
CC(C)c1nc2scc(-c3ccc(Cl)cc3)c2c(=O)n1N | 14% | 14µM* | i | i | i
COc1cc(NC(=S)NCCN2CCOCC2)cc(OC)c1OC | -9% | -13% | 25µM* | i | i
CC(=O)Nc1ccc(NCc2ccc(-c3ccccc3)cc2)cc1 | 16% | x | i | i | i
Cc1cccc(CCNC(=O)c2sc3nc4n(c(=O)c3c2C)CCCC4)c1 | x | u | i | u | x
SMILES | aSyn rescue | TDP-43 yeast inh | Abeta yeast res | FUS yeast rescue | pAkt inh
CN(Cc1cc(Cl)cc(Cl)c1)CC(C(=O)c1ccccc1)c1ccccc1 (configuration not stated) | 26% | 13µM* | i | x | i
Cc1ccc(C(=O)Cn2nc(C)c([N+](=O)[O-])c2C)c(C)c1 | 2% | 20% | i | i | i
CCOc1ccc2nc(N(Cc3cccnc3)C(=O)c3ccco3)sc2c1 | x | 20µM* | i | i | x
Cc1nc(-c2cccc(NC(=O)c3ccc(Br)o3)c2)cs1 | -9% | 11µM* | i | i | i
CCCCCN1C(C(=O)c2ccccc2)=C(OC(=O)CC)c2ccccc2S1(=O)=O | x | u | i | i | x
Oc1ccc(Cl)cc1C1C=C(c2ccc3c(c2)OCO3)NC(c2ccc(Cl)cc2)N1 (configuration not stated) | -18% | x | x | x | x
O=C(NC(=S)Nc1cccc([N+](=O)[O-])c1)C1CCCC1 | -11% | 13µM* | u | i | i

From PubChem BioAssay
